In PubChem BioAssay (Tox21) one finds Potency data, which are given here for 37 molecules.

“And” between values parts separate entries of the source, which are not always exact repeats. Identical values can stand only once. Records with an inconclusive call do not appear. Where a call stands in place of a potency, no number is given. The source holds several records for some structures; these can differ, active in one and inactive in another. The source made the active and inactive calls. Calls come from the whole dose curve; as a rule, active = well fitted activation curve with a large enough effect in the repeat runs; inconclusive = weak or mixed curves; inactive = flat fitted curve, though single readings scatter.
Potency is the fitted concentration of half-maximal effect.

The assay is described as follows: A CellTox Green Cytotoxicity Assay to monitor cytotoxicity in HEK293 cells - 40 hour (AID 1224871). Note: nearly all actives have a fitted effect of over 45% in size. The conditions noted are these: CellTox Green fluorescence; series mostly up to 76.8 µM. In outline: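 Fluorescence from a DNA-binding dye excluded by viable cells was measured repeatedly in the same HEK293 wells (600 cells/well) during continuous compound exposure at 37 C. Each assay gives one read point: 0, 8, 16, 24, 32 or 40 h.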
For `N=C(N)c1ccc(OCCCCCOc2ccc(C(=N)N)cc2)cc1`, the Potency was 48.8 µM (active) and 46.8 µM (active) and inactive.
Then `Nc1ccc(S(=O)(=O)Nc2nccs2)cc1`, with “inactive and 43.6 µM (active)”; and `Cc1ccc(S(=O)(=O)NC(=O)NN2CCCCCC2)cc1`, with “inactive”.
With `Cc1noc(NS(=O)(=O)c2ccc(N)cc2)c1C`, the Potency result is “inactive”.
With `O=c1cc[nH]c(=S)[nH]1`, the Potency entry is “inactive”.
In the case of `Cc1ccccc1C(OCCN(C)C)c1ccccc1` (configuration not stated), the Potency entry is “inactive”.
As for `CC(C)(Oc1ccc(C2CC2(Cl)Cl)cc1)C(=O)O` (configuration not stated), the entry is “inactive”; as for `CCCNC(=O)NS(=O)(=O)c1ccc(Cl)cc1`, “inactive”.
For `O=S(=O)(O)NC1CCCCC1`, the Potency result was “inactive”.
As for `CCCCC1C(=O)N(c2ccccc2)N(c2ccccc2)C1=O`, the entry is “inactive”.
As to `Cc1cc(=O)n(-c2ccccc2)n1C`, the Potency was 44.8 µM (active) and inactive.
Then `O=C(O)c1cc(N=Nc2ccc(S(=O)(=O)Nc3ccccn3)cc2)ccc1O`, with “inactive”; and `C[C@]12C=CC(=O)C=C1CC[C@@H]1[C@@H]2[C@@H](O)C[C@@]2(C)[C@H]1CC[C@]2(O)C(=O)CO`, with “inactive”.
As for `CC(C)[C@@H]1CC[C@@H](C)C[C@H]1O`, the entry is “inactive”.
Then `OCCc1ccccc1`, with “inactive”.
On to `O=C(C1CCCCC1)N1CC(=O)N2CCc3ccccc3C2C1` (configuration not stated), for which the Potency entry was “inactive”.
As to `O=C1NC(=O)c2ccccc21`, the Potency entry was “inactive”.
Then `O=C(O)CS`, with “inactive”; and `CCCC(CCC)C(=O)O`, with “inactive”.
Consider `Cn1cc[nH]c1=S`, for which the Potency result is “inactive”.
For `Cc1cn([C@H]2C[C@H](N=[N+]=[N-])[C@@H](CO)O2)c(=O)[nH]c1=O`, the Potency entry was “inactive”.
Take `Nc1ccc(S(=O)(=O)c2ccc(N)cc2)cc1`: the Potency result was “inactive”.
As for `O=S(=O)(O)c1ccc2cc(O)ccc2c1`, the entry is “inactive”; as for `CCOc1ccc(NC(=O)CC(C)O)cc1` (configuration not stated), “inactive”.
As for `C/C=C/c1ccc(OC)cc1`, the entry is “inactive”; as for `O=C1CN(/N=C/c2ccc([N+](=O)[O-])o2)C(=O)N1`, “inactive”; as for `CC(=O)Nc1nnc(S(N)(=O)=O)s1`, “inactive”.
As for `Cn1c(=O)c2[nH]cnc2n(C)c1=O`, the entry is “inactive”; as for `CC(O)C(=O)O` (configuration not stated), “inactive”.
With `Cc1ccc(O)cc1`, the Potency result is “inactive”.
In the case of `COc1ccc2[nH]cc(CCNC(C)=O)c2c1`, the Potency result is “inactive”.
As for `NC(=O)NC1NC(=O)NC1=O` (configuration not stated), the entry is “inactive”; as for `NC(=O)c1ccccc1O`, “inactive”.
Then `O=c1ccc2ccccc2o1`, with “inactive”.
`Cc1cc(=O)[nH]c(=S)[nH]1`: the Potency entry is “inactive”.
For the molecule `CC(=O)OCC(COC(C)=O)OC(C)=O`, the Potency result is “inactive”.
Turning to `O=C(O)c1cccnc1`, the Potency result was “inactive”.
